Unmarked numbers belong to inactive results. Activity calls are given as the source filed them. No stated cut-off is given here; in the data, active means fold change permeability below about 0.7 or above about 1.3; inactive means in between.

This experiment in a line: modulators of brain endothelial barrier permeability, primary screen, cell-based, FITC-avidin fluorescence, HTS (AID 1963498). Further: test concentration not given here. The note with it: actives lie on both sides.

For the compound `NCCCCNCCCN`, the fold change permeability is 0.7 (active).

As for `OCCN1CCN(CCCN2c3ccccc3Sc3ccc(Cl)cc32)CC1`, the fold change permeability is 1.2.

In the case of `COc1ccc2c(c1)c(CC(=O)O)c(C)n2C(=O)c1ccc(Cl)cc1`, the fold change permeability was 1.7 (active).

With `COc1ccc(/C=C/C(=O)Nc2ccccc2C(=O)O)cc1OC`, the fold change permeability is 1.4 (active).

Take `Cc1ccc(C(=O)Nc2sc(Nc3ccccc3)nc2C(N)=O)cc1`: the fold change permeability was 1.3 (active).

`COc1ccccc1-c1cc(Nc2cccc(CS(N)(=O)=O)c2)ncn1`: the fold change permeability was 0.9.

`CC1(C)CCC(NC(=O)[C@@H](N)CCC(=O)O)CC1`: the fold change permeability is 0.9.

Regarding `CCN1CCC[C@H]1CNC(=O)c1cc(S(N)(=O)=O)ccc1OC`, the fold change permeability is 0.7 (active).

Consider `NC(=O)C1=CN(C2OC(COP(=O)(O)OP(=O)(O)OC[C@H]3O[C@@H](n4cnc5c(N)ncnc54)C(OP(=O)(O)O)[C@H]3O)C(O)C2O)C=CC1` (stereo not given in full), for which the fold change permeability was 0.9.

Take `CCN(CC)C(=S)SSC(=S)N(CC)CC`: the fold change permeability was 1.7 (active).

Turning to `CN(C)CC/C=C1\c2ccccc2COc2ccccc21`, the fold change permeability was 1.4 (active).

Take `CN(C)c1nc(N(C)C)nc(N(C)C)n1`: the fold change permeability is 1.1.

On to `OC[C@H]1O[C@@H](n2cnc3c(NC4CCCCC4)ncnc32)[C@H](O)[C@@H]1O`, for which the fold change permeability is 1.2.

In the case of `C[C@H]1O[C@@H](n2cc(F)c(=O)[nH]c2=O)[C@H](O)[C@@H]1O`, the fold change permeability is 0.8.

`CCCCCCNc1nc(NC2CCN(C)CC2)c2cc(OC)c(OC)cc2n1`: the fold change permeability was 1.

In the case of `CC[C@H](NC(=O)c1c(C)c(-c2ccccc2)nc2ccccc12)c1ccccc1`, the fold change permeability was 1.

Consider `CC(=O)Oc1cc(C(F)(F)F)ccc1C(=O)O`, for which the fold change permeability is 0.8.

Take `CC(C[N+](C)(C)C)OC(N)=O` (stereo not given): the fold change permeability was 1.

Regarding `CC(C)c1nc(N(C)S(C)(=O)=O)nc(-c2ccc(F)cc2)c1/C=C/[C@@H](O)C[C@@H](O)CC(=O)O`, the fold change permeability is 0.9.

For `Nc1ncnc2c1ncn2C1CCCC1`, the fold change permeability was 0.9.

(Values after PubChem BioAssay.)
